Where “and” joins values, the source holds several entries; their conditions need not be identical. Identical values can stand only once. Compounds without any hit were thinned out: in the full panel of roughly 79,000, 15% have a hit. A structure can be active in one record and inactive in another. Calls of active or inactive are those of the source. No stated cut-off is given here; in the data, active means growth inhibition above about 70%; inactive means the rest.
Experiments:
[1] = NCI Yeast Anticancer Drug Screen. Data for the rad50 strain (AID 155);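 further: 0% = growth of vehicle-only cultures of the same strain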; conditions: S. cerevisiae rad50 strain growth inhibition, stronger effect = higher value
In short: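 Relative growth inhibition (compound vs vehicle) was measured in yeast with a defined repair-gene alteration.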

[2] = NCI Yeast Anticancer Drug Screen. Data for the mec2-1 strain (AID 157); conditions: S. cerevisiae mec2-1 strain, stronger effect = higher value
In short: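 Using mec2-1 yeast: add compound, measure growth, express inhibition versus vehicle-treated cultures.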

[3] = NCI Yeast Anticancer Drug Screen. Data for the sgs1 mgt1 strain (AID 161);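 further: 0% = growth of cultures given vehicle only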; conditions: S. cerevisiae sgs1 mgt1 strain, stronger effect = higher value
In short: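 Growth of a repair-deficient yeast mutant was monitored after compound treatment and expressed as inhibition relative to vehicle-treated cultures.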

[4] = NCI Yeast Anticancer Drug Screen. Data for the cln2 rad14 strain (AID 165);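 further: 0% = growth equal to vehicle treated cultures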; conditions: S. cerevisiae cln2 rad14 strain, stronger effect = higher value
In short: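 Yeast strain cln2 rad14, bearing defects in cell cycle control and DNA repair, serves as the test system; values reflect growth inhibition compared with vehicle.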

[5] = NCI Yeast Anticancer Drug Screen. Data for the bub3 strain (AID 167); conditions: S. cerevisiae bub3 mutant strain, stronger effect = higher value
In short: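 Screening used yeast with an engineered genetic alteration affecting cell cycle control. Compound-exposed cultures were compared with vehicle cultures, and reduced growth was taken as inhibition.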

[6] = NCI Yeast Anticancer Drug Screen. Data for the mlh1 rad18 strain (AID 175); conditions: S. cerevisiae mlh1 rad18 strain growth inhibition, stronger effect = higher value
In short: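 Steps: expose repair-defective yeast to compound; measure growth; express inhibition against vehicle-treated controls.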

[7] = at 5.0 µM (retest, dose inferred, filed as 0.5)
[8] = at 50.0 µM (retest, dose inferred, filed as 5.0)

| Compound | growth inhibition ([1]; at 50.0 µM) | growth inhibition [1, 7] | growth inhibition [1, 8] | growth inhibition [2, 7] | growth inhibition [2, 8] | growth inhibition ([2]; at 50.0 µM) | growth inhibition [3, 7] | growth inhibition [3, 8] | growth inhibition ([3]; at 50.0 µM) | growth inhibition [4, 7] | growth inhibition [4, 8] | growth inhibition ([4]; at 50.0 µM) | growth inhibition [5, 7] | growth inhibition [5, 8] | growth inhibition ([5]; at 50.0 µM) | growth inhibition [6, 7] | growth inhibition [6, 8] | growth inhibition ([6]; at 50.0 µM) |
| --- | --- | --- | --- | --- | --- | --- | --- | --- | --- | --- | --- | --- | --- | --- | --- | --- | --- | --- |
| COc1nc(N)c(NC2OCC(O)C(O)C2O)c(=O)n1C (centres undefined) | -32.8% (inactive) [middle of 5 runs] | – | – | – | – | – | – | – | – | – | – | – | – | – | – | – | – | – |
| CC(C)c1ccc(C=Nc2ccc(SSc3ccc(N=Cc4ccc(C(C)C)cc4)cc3)cc2)cc1 | 73.7% (active) | 44% (inactive) | -7% (inactive) | 26% (inactive) | 1% (inactive) | 49.4% (inactive) | 57% (inactive) | -5% (inactive) | 57.6% (inactive) | 5% (inactive) | -13% (inactive) | 12.2% (inactive) | – | – | – | – | – | – |
| CN(C)c1nc(N)c(C#N)c(C#N)c1C#N | 69.6% (inactive) | 21% (inactive) | 62% (inactive) | 21% (inactive) | 44% (inactive) | 88.2% (active) | 11% (inactive) | 61% (inactive) | 80.8% (active) | 27% (inactive) | 45% (inactive) | 53.9% (inactive) | 9% (inactive) | 79% (active) | 88.5% (active) | 26% (inactive) | 85% (active) | – |
| COc1cc(NCCCCCCC2CCCCN2)c2ncccc2c1 (centres undefined) | 50.5% (inactive) and 85.7% (active) | 0% (inactive) and 4% (inactive) | 81% (active) and 71% (active) | -1% (inactive) | 47% (inactive) and 23% (inactive) | 49.2% (inactive) and 45.4% (inactive) | -7% (inactive) and 0% (inactive) | 71% (active) and 81% (active) | 40.6% (inactive) and 88% (active) | 5% (inactive) and 3% (inactive) | 27% (inactive) and 61% (inactive) | 14.1% (inactive) and 11.3% (inactive) | 1% (inactive) and 4% (inactive) | 54% (inactive) and 37% (inactive) | 53.4% (inactive) and 71.5% (active) | – | – | – |
| CCCCCCCCCCNC1CC(OC2CC(O)(C(O)CO)Cc3c(O)c4c(c(O)c32)C(=O)c2c(OC)cccc2C4=O)OC(C)C1O (centres undefined) | 85.8% (active) | 96% (active) | 97% (active) | 99% (active) | 98% (active) | 89.7% (active) | 95% (active) | 98% (active) | 90.2% (active) | 80% (active) | 96% (active) | 88.2% (active) | 49% (inactive) | 97% (active) | 87.8% (active) | 99% (active) | 96% (active) | – |
| CN(C)/C=C1\CCc2ccc([N+](=O)[O-])cc2C1=O | 6.9% (inactive) | 19% (inactive) | 21% (inactive) | 17% (inactive) | 25% (inactive) | 0.45% (inactive) | 24% (inactive) | 29% (inactive) | 16.4% (inactive) | 31% (inactive) | 17% (inactive) | 12.1% (inactive) | 26% (inactive) | 19% (inactive) | 21.4% (inactive) | – | – | – |
| OCc1ccccc1C(c1ccccc1)c1ccccc1 | 3.45% (inactive) | 0% (inactive) | 98% (active) | 9% (inactive) | 99% (active) | 64.7% (inactive) | -1% (inactive) | 70% (active) | 73% (active) | 8% (inactive) | 98% (active) | 5.85% (inactive) | 0% (inactive) | 99% (active) | 91% (active) | 6% (inactive) | 94% (active) | 84.1% (active) |
| O=[N+]([O-])c1cccc2nc3ccccc3c(NCCN(CCO)CCO)c12 | 71% (active) | 81% (active) | 94% (active) | 88% (active) | 98% (active) | 73.4% (active) | 91% (active) | 98% (active) | 52.5% (inactive) | 95% (active) | 99% (active) | 84.8% (active) | 79% (active) | 99% (active) | -17.6% (inactive) | 90% (active) | 96% (active) | 58% (inactive) |
| CCOC(=O)c1c[nH]c2c(ccc3cccnc32)c1=O | 38% (inactive) and 38.8% (inactive) | 10% (inactive) and 5% (inactive) | 64% (inactive) and 66% (inactive) | 7% (inactive) and -15% (inactive) | 64% (inactive) and 43% (inactive) | 13.9% (inactive) and 12.2% (inactive) | 8% (inactive) and -1% (inactive) | 85% (active) and 56% (inactive) | 10.8% (inactive) and 52.7% (inactive) | 3% (inactive) and -3% (inactive) | 43% (inactive) and 41% (inactive) | 26.9% (inactive) and 24.3% (inactive) | -3% (inactive) and 4% (inactive) | 48% (inactive) and 43% (inactive) | 18.4% (inactive) and 6.8% (inactive) | 2% (inactive) and -1% (inactive) | 84% (active) and 79% (active) | 37.7% (inactive) and 79.8% (active) |
| OCCNc1nc(NCCO)c2nc(-c3ccccc3)c(-c3ccccc3)nc2n1 | -2.2% (inactive) and 58% (inactive) | 8% (inactive) and -2% (inactive) | 61% (inactive) and 43% (inactive) | -3% (inactive) and 1% (inactive) | 45% (inactive) | -0.45% (inactive) and 43.8% (inactive) | -9% (inactive) and 0% (inactive) | 88% (active) and 51% (inactive) | 0.6% (inactive) and 57.6% (inactive) | 6% (inactive) and -2% (inactive) | 37% (inactive) and 32% (inactive) | -7.45% (inactive) and 49.8% (inactive) | 6% (inactive) and -1% (inactive) | 61% (inactive) and 43% (inactive) | -0.8% (inactive) and 41.7% (inactive) | 5% (inactive) and -1% (inactive) | 89% (active) and 52% (inactive) | 16.5% (inactive) and 61.2% (inactive) |
| CCN(CC)CCCn1c2cc(=O)c(=O)cc-2[nH]c2cc(C)ccc21 | 10.4% (inactive) | 1% (inactive) | 58% (inactive) | 2% (inactive) | 27% (inactive) | -4.3% (inactive) | 2% (inactive) | 74% (active) | 23.6% (inactive) | 5% (inactive) | 55% (inactive) | -15.4% (inactive) | 3% (inactive) | 51% (inactive) | -8.05% (inactive) | 3% (inactive) | 52% (inactive) | 40% (inactive) |
| COc1cccc2c1C(=O)c1c(O)c3c(c(O)c1C2=O)C[C@@](O)(C(=O)CO)C[C@@H]3OC1CC(N)C(O)C(C)O1 (some centres undefined) | 92.2% (active) and 94.8% (active) and 20.2% (inactive) | 91% (active) and 50% (inactive) and -5% (inactive) | 99% (active) and 94% (active) and 0% (inactive) | 41% (inactive) and 20% (inactive) and -6% (inactive) | 99% (active) and 82% (active) and -16% (inactive) | 93.7% (active) and 52.2% (inactive) and -26% (inactive) | 53% (inactive) and 15% (inactive) and 4% (inactive) | 99% (active) and 88% (active) and -2% (inactive) | 94.6% (active) and 88% (active) and 5% (inactive) | 25% (inactive) and 5% (inactive) and -23% (inactive) | 98% (active) and 49% (inactive) and 1% (inactive) | 90.5% (active) and 11.1% (inactive) and 91.5% (active) | 57% (inactive) and 2% (inactive) and 22% (inactive) | 98% (active) and 72% (active) and 17% (inactive) | 93.7% (active) and 88.8% (active) and -40.1% (inactive) | 69% (inactive) and 44% (inactive) and -8% (inactive) | 98% (active) and 84% (active) and -10% (inactive) | 92.8% (active) and 89.8% (active) and 46.3% (inactive) |
| Cc1cc2c(C(C)C)c(O)c(O)c(C=Nc3ccccc3S)c2c(O)c1-c1c(C)cc2c(C(C)C)c(O)c(O)c(C=Nc3ccccc3S)c2c1O | 36.2% (inactive) | -3% (inactive) | 53% (inactive) | -12% (inactive) | 28% (inactive) | 55% (inactive) | -4% (inactive) | 4% (inactive) | 57.3% (inactive) | -9% (inactive) | 16% (inactive) | 44.6% (inactive) | -8% (inactive) | 45% (inactive) | 39.5% (inactive) | -5% (inactive) | 66% (inactive) | 53.5% (inactive) |
| [N-]=[N+]=CC(=O)OCC1NC(=O)C(COC(=O)C=[N+]=[N-])NC1=O (centres undefined) | -10.3% (inactive) and 80.2% (active) | 5% (inactive) | -1% (inactive) | 2% (inactive) | 6% (inactive) | -20.1% (inactive) and 85.7% (active) | -1% (inactive) | 3% (inactive) | 12.6% (inactive) and 71.3% (active) | -2% (inactive) | -7% (inactive) | 6.1% (inactive) and 76% (active) | -1% (inactive) | -2% (inactive) | 3.8% (inactive) and 85.3% (active) | 2% (inactive) | 1% (inactive) | 4.15% (inactive) and 86.6% (active) |
| C=C1C(=O)C23OC2C1CCC(=O)C1(C)CC[C@H](OC(C)=O)C(C)(C)[C@H]1CC3=O (some centres undefined) | 99.2% (active) | 96% (active) | -2% (inactive) | 98% (active) | 1% (inactive) | 99.5% (active) | 98% (active) | 0% (inactive) | 99.5% (active) | 95% (active) | -1% (inactive) | 99% (active) | 98% (active) | -1% (inactive) | 99% (active) | 98% (active) | -1% (inactive) | 99.2% (active) |

— PubChem BioAssay (NCI)
